Laboratory results reported in PubChem BioAssay (Tox21).
Inconclusive results are not listed. The source made the active and inactive calls. Unless noted, the call rests on the fitted dose curve; in most records, active means well fitted curve in the direction sought with a large enough effect in the repeat runs; inconclusive means weak or mixed curves; inactive means no such curve, though single readings can be large; an effect the other way counts as inactive or inconclusive.

Key:
[1] = qHTS assay to test for compound auto fluorescence at 535 nm (green) in HEK293 cells (AID 720680)
[2] = qHTS assay to test for compound auto fluorescence at 460 nm (blue) in HEK293 cell free culture (AID 720681)
Summary of the method: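 Compounds were added to cell-free DMEM with 10% FBS and fluorescence read directly. The blue channel used 405 nm excitation and 460 nm emission, with triamterene as the reference fluorophore.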

[3] = qHTS assay to test for compound auto fluorescence at 535 nm (green) in HEK293 cell free culture (AID 720682)
Summary of the method: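 Compounds were pin-transferred into cell-free DMEM with 10% FBS, and green fluorescence was read at excitation 485 nm and emission 535 nm. Intensities were expressed as fluorescein-equivalent values.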

[4] = qHTS assay to test for compound auto fluorescence at 590 nm (red) in HEK293 cell free culture (AID 720683)
Summary of the method: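 Cell-free wells of DMEM with 10% FBS received compound, and intrinsic fluorescence was read at excitation/emission 540/590 nm. Values expressed as equivalence to Rose Bengal sodium.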

[5] = qHTS assay to test for compound auto fluorescence at 590 nm (red) in HepG2 cell free culture (AID 720684)
Summary of the method: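 Rose Bengal sodium served as the reference for red signal. Test compounds were dispensed into serum-containing MEM (10% FBS) without cells, and plates were read at 540/590 nm.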

[6] = qHTS assay to test for compound auto fluorescence at 460 nm (blue) in HepG2 cell free culture (AID 720685)
Summary of the method: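 Cell-free plates of MEM plus 10% FBS received 23 nL compound or DMSO vehicle; blue-channel (405/460 nm) intensity scored against triamterene as reference fluorophore.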

[7] = qHTS assay to test for compound auto fluorescence at 535 nm (green) in HepG2 cell free culture (AID 720686)
[8] = qHTS assay to test for compound auto fluorescence at 460 nm (blue) in HepG2 cells (AID 720687)
Summary of the method: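 HepG2 cells in MEM with 10% FBS, attached overnight at 37 C, were exposed to compound or DMSO for 1 hr at 37 C, 5% CO2. Blue fluorescence was read at 405/460 nm, with triamterene as reference fluorophore.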

[9] = biological target: Glucocorticoid receptor (Homo sapiens) (UniProt P04150); experiment: qHTS assay to identify small molecule agonists of the glucocorticoid receptor (GR) signaling pathway (AID 720691; active means well fitted activation curve with a large enough effect in the signal ratio in the repeat runs, not every such curve was filed as active; the % refers to the signal ratio)
Summary of the method: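 Compounds in DMSO, alongside positive controls, were added to GR-bla HeLa reporter cells and incubated 18 h at 37 C; GRE-driven beta-lactamase was detected by fluorescence after 2 h with FRET substrate at room temperature.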

[10] = qHTS assay to identify small molecule antagonists of the glucocorticoid receptor (GR) signaling pathway - cell viability counter screen (AID 720693); further: nearly all actives have a fitted effect of over 55% in size
[11] = qHTS assay for identifying genotoxic compounds that show differential cytotoxicity against isogenic chicken DT40 cell lines with known DNA damage response pathways - wild type cell line (AID 743012); further: nearly all actives have a fitted effect of over 60% in size
Summary of the method: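 Viability of DNA repair-proficient chicken DT40 cells was assessed by CellTiter-Glo luminescence following 40 h compound exposure at 37 C/5% CO2.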

[12] = qHTS assay for identifying genotoxic compounds that show differential cytotoxicity against isogenic chicken DT40 cell lines with known DNA damage response pathways - Rad54/Ku70 mutant cell line (AID 743015); further: nearly all actives have a fitted effect of over 60% in size
[13] = qHTS assay to identify small molecule antagonists of the androgen receptor (AR) signaling pathway - cell viability counter screen (AID 743033; further: nearly all actives have a fitted effect of over 45% in size)
[14] = qHTS assay to identify small molecule antagonists of the androgen receptor (AR) signaling pathway using the MDA cell line - cell viability counter screen (AID 743041; further: nearly all actives have a fitted effect of over 45% in size)
Summary of the method: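 Cytotoxicity counter screen: MDA-kb2 AR-luc cells, compound + R1881, 16 h, 37C, 0% CO2; CellTiter-Fluor added at 15.5 h, fluorescence read after 30 min.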

[15] = qHTS assay for identifying genotoxic compounds that show differential cytotoxicity against isogenic chicken DT40 cell lines with known DNA damage response pathways - Rev3 mutant cell line (AID 743014); further: nearly all actives have a fitted effect of over 55% in size
[16] = biological target: Androgen receptor (Homo sapiens) (UniProt P10275); experiment: qHTS assay to identify small molecule antagonists of the androgen receptor (AR) signaling pathway (AID 743035; active means well fitted inhibition curve with a large enough effect in the signal ratio in the repeat runs, not every such curve was filed as active; the % refers to the signal ratio)
Summary of the method: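 Reporter HEK293 cells were exposed to compounds and R1881 overnight (16 h, 37C); beta-lactamase activity was then quantified by FRET fluorescence.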

[17] = biological target: Androgen receptor (Homo sapiens) (UniProt P10275); experiment: qHTS assay to identify small molecule agonists of the androgen receptor (AR) signaling pathway (AID 743036; active means well fitted activation curve with a large enough effect in the signal ratio in the repeat runs, with a control signal flat, not every such curve was filed as active; the % refers to the signal ratio)
Summary of the method: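 Activation was read as beta-lactamase FRET signal from LiveBLAzer B/G substrate, added for 2 h at room temperature. Before that, GeneBLAzer AR-UAS-bla GripTite (HEK293) cells had 16 h compound exposure at 37C.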

[18] = biological target: Androgen receptor (Homo sapiens) (UniProt P10275); experiment: qHTS assay to identify small molecule agonists of the androgen receptor (AR) signaling pathway using the MDA cell line (AID 743040; further: nearly all actives have a fitted effect of over 20% in size)
Summary of the method: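 Luciferase read-out, ONE-Glo, 30 min RT. Cells: MDA-kb2 AR-luc, MMTV promoter with AR and GR response elements. Compound exposure 16 h, 37C, 0% CO2, after 5 h pre-incubation. qHTS agonist mode.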

[19] = biological target: Androgen receptor (Homo sapiens) (UniProt P10275); experiment: qHTS assay to identify small molecule antagonists of the androgen receptor (AR) signaling pathway using the MDA cell line (AID 743042; further: nearly all actives have a fitted effect of over 55% in size)
Summary of the method: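 MDA-kb2 breast carcinoma cells carrying MMTV-luciferase (AR/GR responsive) were co-treated with compounds and the agonist R1881 for 16 h at 37C. Inhibition read as ONE-Glo luminescence; CellTiter-Fluor fluorescence measured in parallel for cytotoxicity.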
On the % scale 0 is the no-effect control and ±100 the full control effect.

Androgen receptor (Homo sapiens), sequence (P10275 whole entry, looked up): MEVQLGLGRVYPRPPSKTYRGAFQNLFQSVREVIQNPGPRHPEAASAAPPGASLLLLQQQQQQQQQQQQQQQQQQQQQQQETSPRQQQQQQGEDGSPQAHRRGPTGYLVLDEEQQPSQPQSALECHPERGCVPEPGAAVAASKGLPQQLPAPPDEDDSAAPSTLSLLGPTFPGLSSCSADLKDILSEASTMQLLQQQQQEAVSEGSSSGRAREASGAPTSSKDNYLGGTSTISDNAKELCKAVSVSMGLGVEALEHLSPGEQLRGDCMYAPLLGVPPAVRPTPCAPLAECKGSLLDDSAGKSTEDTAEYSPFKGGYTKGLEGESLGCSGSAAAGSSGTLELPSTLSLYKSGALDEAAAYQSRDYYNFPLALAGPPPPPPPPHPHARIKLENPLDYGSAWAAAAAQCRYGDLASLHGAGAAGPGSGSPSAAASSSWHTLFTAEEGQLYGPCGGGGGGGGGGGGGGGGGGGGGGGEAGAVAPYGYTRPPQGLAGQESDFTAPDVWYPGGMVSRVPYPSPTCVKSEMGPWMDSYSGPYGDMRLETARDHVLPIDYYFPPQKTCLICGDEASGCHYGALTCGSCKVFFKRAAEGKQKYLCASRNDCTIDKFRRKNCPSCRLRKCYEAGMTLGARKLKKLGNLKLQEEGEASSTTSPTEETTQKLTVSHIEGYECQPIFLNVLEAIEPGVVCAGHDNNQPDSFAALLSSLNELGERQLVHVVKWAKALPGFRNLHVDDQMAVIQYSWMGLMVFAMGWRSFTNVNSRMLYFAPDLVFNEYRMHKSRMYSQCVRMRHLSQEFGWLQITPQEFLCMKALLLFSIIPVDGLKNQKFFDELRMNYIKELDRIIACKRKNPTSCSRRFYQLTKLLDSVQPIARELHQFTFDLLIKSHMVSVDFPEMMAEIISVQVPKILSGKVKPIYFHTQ
Glucocorticoid receptor (Homo sapiens), sequence (P04150 whole entry, looked up): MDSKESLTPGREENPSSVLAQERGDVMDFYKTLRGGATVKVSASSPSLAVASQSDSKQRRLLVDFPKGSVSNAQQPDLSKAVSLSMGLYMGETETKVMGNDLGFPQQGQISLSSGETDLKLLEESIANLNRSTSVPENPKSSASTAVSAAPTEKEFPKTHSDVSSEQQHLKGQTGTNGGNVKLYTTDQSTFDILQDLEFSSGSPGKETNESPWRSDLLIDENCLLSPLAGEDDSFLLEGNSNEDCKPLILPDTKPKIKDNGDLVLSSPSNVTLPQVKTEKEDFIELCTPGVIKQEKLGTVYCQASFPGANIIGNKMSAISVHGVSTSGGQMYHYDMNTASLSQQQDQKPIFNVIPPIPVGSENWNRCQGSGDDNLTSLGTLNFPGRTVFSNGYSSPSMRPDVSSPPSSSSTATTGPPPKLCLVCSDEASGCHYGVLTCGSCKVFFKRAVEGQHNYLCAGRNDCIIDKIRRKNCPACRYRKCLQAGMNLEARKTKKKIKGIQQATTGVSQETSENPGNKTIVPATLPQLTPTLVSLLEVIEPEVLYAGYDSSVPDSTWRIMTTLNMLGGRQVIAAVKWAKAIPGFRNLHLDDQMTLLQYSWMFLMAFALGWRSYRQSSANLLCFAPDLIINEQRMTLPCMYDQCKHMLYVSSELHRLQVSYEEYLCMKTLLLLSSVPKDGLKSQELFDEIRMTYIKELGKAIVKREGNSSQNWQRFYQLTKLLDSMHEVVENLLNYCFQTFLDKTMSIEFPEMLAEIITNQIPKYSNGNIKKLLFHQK

C[N+]12CCC(CC1)C(OC(=O)C(O)(c1ccccc1)c1ccccc1)C2 (stereo not drawn)
inactive: fluorescence, % of fluorescein [1] 0.041% [at 18.6 µM] | fluorescence, % of fluorescent control [2] 0.066% [at 18.6 µM] | activity change [3] 0.0169% [at 18.6 µM] | fluorescence, % of fluorescent control [4] 0.0635% [at 18.6 µM] | fluorescence, % of Rose Bengal [5] 0.213% [at 18.6 µM] | fluorescence, % of fluorescent control [6] -0.0875% [at 18.6 µM] | fluorescence, % of fluorescein control [7] -0.0194% [at 18.6 µM] | fluorescence, % of fluorescent control [8] 0.0552% [at 18.6 µM] | Potency [9] | outcome [10] | Potency [11] | Potency [12] | outcome [13] | Potency [14]

CCC1C(=O)OCC1Cc1cncn1C (stereo not drawn)
inactive: outcome [1] | outcome [2] | outcome [3] | outcome [4] | outcome [5] | outcome [6] | outcome [7] | outcome [8] | outcome [10] | Potency [11] | Potency [15] | Potency [12] | outcome [13] | Potency [14]

C=COCC1CCC(COC=C)CC1 (stereo not drawn)
inactive: outcome [1] | outcome [2] | outcome [3] | outcome [4] | outcome [5] | outcome [6] | outcome [7] | outcome [8] | Potency [9] | Potency [11] | outcome [13] | Potency [14]

CN1[C@@H]2CC[C@H]1CC(OC(=O)C(O)c1ccccc1)C2 (stereo partly drawn)
inactive: outcome [1] | outcome [2] | outcome [3] | outcome [4] | outcome [5] | outcome [6] | outcome [7] | outcome [8] | outcome [10] | Potency [11] | Potency [15] | Potency [12] | outcome [13] | Potency [14]

C=C(C)C(=O)OCCOCCOCCOCCOC(=O)C(=C)C
inactive: outcome [1] | outcome [2] | outcome [3] | outcome [4] | outcome [5] | outcome [6] | outcome [7] | outcome [8] | outcome [10] | Potency [15] | outcome [13] | Potency [14]

CC(C(=O)O)c1cccc(Oc2ccccc2)c1 (stereo not drawn)
inactive: fluorescence, % of fluorescein [1] 0.0474% [at 18.6 µM] | fluorescence, % of fluorescent control [2] -0.022% [at 18.6 µM] | activity change [3] 0.0987% [at 18.6 µM] | fluorescence, % of fluorescent control [4] -0.0434% [at 18.6 µM] | fluorescence, % of Rose Bengal [5] 0.647% [at 18.6 µM] | fluorescence, % of fluorescent control [6] -0.0014% [at 18.6 µM] | fluorescence, % of fluorescein control [7] 0.0607% [at 18.6 µM] | fluorescence, % of fluorescent control [8] -0.0143% [at 18.6 µM] | outcome [10] | Potency [15] | Potency [12] | outcome [13] | Potency [14]

CCCCCCCC1CCCC1=O (stereo not drawn)
inactive: outcome [1] | outcome [2] | outcome [3] | outcome [4] | outcome [5] | outcome [6] | outcome [7] | outcome [8] | outcome [10] | Potency [15] | Potency [12] | outcome [13] | Potency [16] | outcome [17] | Potency [18] | Potency [14] | outcome [19]

CCCCS(=O)(=O)N[C@@H](Cc1ccc(OCCCCC2CCNCC2)cc1)C(=O)O
inactive: outcome [1] | outcome [2] | outcome [3] | outcome [4] | outcome [5] | outcome [6] | outcome [7] | outcome [8] | outcome [10] | Potency [11] | Potency [15] | Potency [12] | outcome [13] | Potency [16] | Potency [18] | Potency [14] | outcome [19]
